Screens from PubChem BioAssay.
Hits are enriched below; roughly 2.5% of the tested compounds scored in any of these assays.
MEKK2 mut-MEK5: MEK5 binding signal on mutant MEKK2 PB1, primary screen, biochemical, multiplex bead flow cytometry, Alexa488-MEK5; percent response, % at 10 µM; hit rate 0.35% among 290,000; Alexa488-MEK5 binding to MEKK2 mutant; in the data active = percent response above about 24%, passing the limit was not always enough
Rce1 inhib: yeast Rce1p protease inhibitors, primary screen, biochemical, fluorescence, cell-free homogeneous; CAAX prenyl protease 2 (Saccharomyces cerevisiae (strain ATCC 204508 / S288c)), Q03530; yeast membranes, quenched prenylated peptide cleavage fluorescence; calls only; hit rate 0.27% among 290,000; AID 2563, 2010;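 active = fall in fluorescence gain of 50% or more versus controls, with final raw signal at or below 3038400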
Target sequence (Q03530 whole entry, looked up): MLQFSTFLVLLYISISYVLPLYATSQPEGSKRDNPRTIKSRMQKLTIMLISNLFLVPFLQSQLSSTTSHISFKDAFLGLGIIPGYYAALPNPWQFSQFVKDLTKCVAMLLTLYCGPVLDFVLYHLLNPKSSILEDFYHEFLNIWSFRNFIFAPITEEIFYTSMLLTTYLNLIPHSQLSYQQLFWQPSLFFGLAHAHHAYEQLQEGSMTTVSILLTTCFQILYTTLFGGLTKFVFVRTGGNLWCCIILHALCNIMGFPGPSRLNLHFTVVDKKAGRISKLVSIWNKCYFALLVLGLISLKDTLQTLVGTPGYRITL
UBC13 inh: UBC13 polyubiquitin chain formation inhibitors, primary screen, biochemical, TR-FRET, uHTS | Ubiquitin-conjugating enzyme E2 N (Homo sapiens), P61088 | inhibition, % at 20 µM | hit rate 0.47% among 330,000 | AID 485273, 2010; in the data active = inhibition above about 45%, passing the limit was not always enough
Target sequence (P61088 whole entry, looked up): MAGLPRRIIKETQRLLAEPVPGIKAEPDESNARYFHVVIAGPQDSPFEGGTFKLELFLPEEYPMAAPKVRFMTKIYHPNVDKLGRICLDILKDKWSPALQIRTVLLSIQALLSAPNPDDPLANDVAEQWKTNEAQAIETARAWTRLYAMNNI
MEKK3 PB1 HTS: modulators of MEKK3-MEK5 PB1 binding, primary screen, biochemical, wildtype MEKK3, multiplex bead flow cytometry, Alexa488-MEK5; Mitogen-activated protein kinase kinase kinase 3 (Homo sapiens), Q99759; bead-based flow cytometry, Alexa488-MEK5 binding to MEKK3; actives lie on both sides; 0 = blocked by unlabeled MEK5, 100 = vehicle; binding response (% of control), % at 10 µM; hit rate 1.4% among 290,000; AID 1529, 2009;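 active = binding response more than 3 SD above or below the average of its plate-row segment, actives on both sides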;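 note: Alexa488 bead fluorescence after subtracting the streptavidin-only scavenger bead signal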
MEKK2wt PB1 HTS: modulators of MEK5 binding to wildtype MEKK2, primary screen, biochemical, multiplex bead flow cytometry, Alexa488-MEK5; Mitogen-activated protein kinase kinase kinase 2 (Homo sapiens), Q9Y2U5; binding response (% of control), % at 10 µM; Alexa488-MEK5 binding to MEKK2 WT; actives lie on both sides; hit rate 1.1% among 290,000; in the data active = binding response below about 67% or above about 130%
MEKK2wt confirm: modulators of MEK5 binding to wildtype MEKK2, confirmation, biochemical, single concentration, multiplex bead flow cytometry; shares compounds with MEKK3 PB1 HTS; Alexa488-MEK5 binding to MEKK2 WT; actives lie on both sides; binding response (% of control), % at 10 µM; hit rate 2.4% among 5,900; AID 1892, 2009; in the data active = binding response below about 16% or above about 210%; inactive = in between
MEKK2mut-MEK5: mutant MEKK2 PB1-MEK5 binding signal retest – biochemical, single concentration, multiplex bead flow cytometry, confirmation; shares compounds with MEKK3 PB1 HTS; Alexa488-MEK5 binding to MEKK2 mutant; percent response, % at 10 µM; hit rate 2% among 5,900; AID 1893, 2009; in the data active = percent response mostly above about 71%, no sharp cut-off; inactive = mostly below about 38%;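 note: higher means compound restores mutant binding toward wildtype level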
MEKK3 confirm: MEKK3 wild-type PB1 binding to MEK5, inhibitors, confirmation, biochemical, bead multiplex flow cytometry, single concentration, wildtype | AID 1894, 2009 | binding response (% of control), % at 10 µM | hit rate 1.8% among 5,900 | shares compounds with MEKK3 PB1 HTS | Alexa488-MEK5 binding to MEKK3; hits give low values;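 active = binding response below 72% of control, or above a set upper limit, though filed actives all read lower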;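 note: lower values mean stronger disruption of MEK5 binding to MEKK3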
Hits are given with their value; 0 = inactive; ? = inconclusive; - = no result given; [ ] = another dose, or the depositor's remark.

SMILES	MEKK2 mut-MEK5	Rce1 inhib	UBC13 inh	MEKK3 PB1 HTS	MEKK2wt PB1 HTS	MEKK2wt confirm	MEKK2mut-MEK5	MEKK3 confirm
N#C/C(=C\c1ccc(Sc2ccc(Cl)cc2)o1)c1nc2ccccc2[nH]1	0	-	-	0	150	0	0	0
CCn1cc(C(=O)O)c(=O)c2cc(F)c(N3CCN(C(=S)NC(=O)c4ccc(Br)cc4)CC3)cc21	54	0	0	59[inhibitor]	0	-1.0[inhibitor]	0	0
COCC(COS(N)(=O)=O)Cc1ccccc1 (stereo unspecified)	0	0	0	0	139.0	0	0	0
Cc1ccc(S(=O)(=O)CC(=O)c2ccc3c(c2)OCCO3)cc1	0	0	0	0	0	-	-	-
O=[N+]([O-])c1nn(-c2ccccc2)[n+]([O-])c1N1CCN(c2ccccc2F)CC1	0	0	0	0	0	-	-	-
Cc1ccc(C)c(S(=O)(=O)N2CCN(CC(=O)Nc3sccc3C#N)CC2)c1	0	0	0	162	0	0	0	0
COc1ccccc1CNC(=O)C(C)c1ccc([N+](=O)[O-])cc1 (stereo unspecified)	0	0	0	0	0	-	-	-
CCOc1ccc(NC(=O)CNC(=O)c2ccc([N+](=O)[O-])cc2)cc1	0	0	0	0	0	-	-	-
Cc1ccc2nsnc2c1NC(=O)c1cccc([N+](=O)[O-])c1	0	0	0	134	0	0	0	0
Cc1ccc(-c2csc3nc(C)n(N)c(=O)c23)cc1	0	0	0	0	0	-	-	-
O=C(NC1CCCC1)C(c1cccnc1)N(C(=O)c1csnn1)C1CCCC1 (stereo unspecified)	0	0	0	75.0[inhibitor]	0	0	0	0
CC(C(=O)Nc1cc([N+](=O)[O-])ccc1Cl)N1CCN(c2ccccc2O)CC1 (stereo unspecified)	0	0	0	132.0	0	0	0	0
COC(=O)CSc1nc(-c2ccccc2)cc(-c2ccco2)c1C#N	0	0	0	125	0	0	0	0
O=C(NCCc1c[nH]c2ccccc12)C(=O)c1c[nH]c2ccccc12	0	0	0	0	0	-	-	-
O=C(NCCN1C(=O)S/C(=C\c2ccc(OC(F)F)cc2)C1=O)[C@@H]1CCCN1C(=O)c1cccs1	0	0	0	131	0	0	0	0
CC(C)CNC(=O)COC(=O)c1ccc(F)cc1Cl	0	0	0	73[inhibitor]	0	0	0	0
O=C(Nc1ccccc1C(=O)N/N=C/c1ccc(O)cc1)c1ccccc1	0	0	0	0	0	-	-	-
Cc1ccc2nc(N(CCN(C)C)C(=O)/C=C/c3cccs3)sc2c1	0	0	0	0	0	-	-	-
O=C(CSc1nnc(NC(=O)c2ccc(F)cc2F)s1)NC1CCCC1	0	0	0	0	0	-	-	-
c1csc(C2Nc3ccccc3-c3nc4ccccc4n32)c1 (stereo unspecified)	0	?	0	132.0	0	0	0	0
O=C(COC(=O)CNC(=O)c1ccco1)NCc1ccc(F)cc1	0	0	0	0	0	-	-	-
COc1ccccc1N1CCN(C(=O)c2ccc3[nH]c4c(c3c2)CCCC4)CC1	0	0	0	145	0	0	0	0
Cn1cc(CN2CCCC(C(=O)c3ccc(-c4ccccc4)c(F)c3)C2)cn1 (stereo unspecified)	0	0	0	0	0	-	-	-
O=C(O)Cc1sc(-c2ccc(Cl)cc2)nc1-c1ccccc1	0	0	0	123	0	0	0	0
O=S(=O)(/C=C/c1ccccc1)c1ccccc1	0	0	0	126	0	0	0	0
SMILES	MEKK2 mut-MEK5	Rce1 inhib	UBC13 inh	MEKK3 PB1 HTS	MEKK2wt PB1 HTS	MEKK2wt confirm	MEKK2mut-MEK5	MEKK3 confirm
CCC(C)(C)NC(=O)C(c1ccc(F)cc1)N(Cc1cccs1)C(=O)c1cnccn1 (stereo unspecified)	0	0	0	0	0	-	-	-
Cc1nn2c(C(F)(F)F)c3c(nc2c1-c1ccccc1)CCC3	0	-	0	1.0[inhibitor]	-	0	0	0
COc1ccccc1N1CCN(CC(=O)Nc2sccc2C#N)CC1	0	0	0	0	0	-	-	-
COc1cc2ccccc2cc1C(=O)Nc1sc2c(c1C(N)=O)CCN(C(C)C)C2	29	0	0	0	150	0	0	0
COc1ccc(NC(=O)c2cccc(N3C(=O)NC4CC3(C)Oc3ccccc34)c2)cc1 (stereo unspecified)	0	0	0	133.0	0	0	0	0
CCOc1ccc(NC(=O)CSc2nc3ccccc3nc2N2CC(C)OC(C)C2)cc1 (stereo unspecified)	0	0	0	0	0	-	-	-
O=C(c1ccco1)N1CCN(C(=O)N2c3ccccc3Sc3ccccc32)CC1	0	0	0	78[inhibitor]	0	0	0	0
CCOC(=O)C1CCN(C(=O)CSc2ccc(Cl)cc2)CC1	0	0	0	129	0	0	0	0
O=C(Nc1cccc(Br)c1)c1ccc(OC2CSC2)cc1	0	0	0	0	0	-	-	-
CN(Cc1ccc(C#CCCO)cc1)CC1CCCN(CCc2ccc(Cl)cc2)C1 (stereo unspecified)	0	0	0	0	154.0	0	0	0
O=C(CN1CCCc2ccccc21)N/N=C/c1ccccc1O	0	0	0	128.0	0	0	0	0
COc1ccc(S(=O)(=O)CCC(=O)Nc2cccc(OC)c2)cc1	0	0	0	0	0	-	-	-
Cc1ccc2nc(N(CCCN(C)C)C(=O)c3ccc(S(=O)(=O)N4CCCCCC4)cc3)sc2c1	28	0	0	0	171	-	-	-
CC(C)N1CCc2c(sc(NC(=O)CN3C(=O)c4ccccc4C3=O)c2C(N)=O)C1	0	0	0	0	0	-	-	-
CCCOc1ccc(Oc2ccc(S(=O)(=O)N3CCN(C)CC3)cn2)cc1	-	0	0	-	-	-	-	-
COc1cc(CNC2CCCC2)cc(Cl)c1OCc1ccccc1Cl	0	0	0	0	207	0	0	0
COc1ccc(-n2nc(C(C)=O)c(=O)[nH]c2=O)cc1	0	0	0	0	0	-	-	-
O=C(Nc1ccc(Br)cc1)C1CCN(C(=O)c2ccc(F)cc2)CC1	0	0	0	150.0	0	0	0	0
CCN(CC)c1ccc(C(=O)NC(=S)N2CCN(Cc3ccc4c(c3)OCO4)CC2)cc1	0	0	0	145.0	0	0	0	0
CCOc1ccc(NC(=O)CN2CCN(CC(=O)Nc3cc(OC)cc(OC)c3)CC2)cc1	25.0	-	0	0	0	0	0	0
O=C(CN1CCN(C(=O)C2CCCO2)CC1)Nc1cc(C(F)(F)F)ccc1Cl (stereo unspecified)	0	0	0	0	0	-	-	-
